Experimental data taken from publication PMC4552634, “A New Set of Chemical Starting Points with Plasmodium falciparum Transmission-Blocking Potential for Antimalarial Drug Discovery” (PLoS ONE, 2015).
About 3,200 (25%) of roughly 13,000 compounds showed an effect of 50% or more. The list shows a part of the results.

System: P. falciparum stage V gametocytes
Set-up: BacTiter-Glo ATP luminescence viability of purified stage V gametocytes in 384-well plates, per cent inhibition versus DMSO
Settings: 48 h, 5 µM; inhibitor

Point of comparison: `CN1CCN(c2cc3c(cc2Cl)CCN3C(=O)Cc2ccc(Cl)c(NC(=O)Nc3cccc([N+](=O)[O-])c3)c2)CC1` [TCMDC-139473], “% Inhibition” value -0.749%. Against it:
- O=C(Nc1ccc(F)cc1F)NC1CCN(c2ccnc3cc(Cl)ccc23)C1 (stereo not shown) [TCMDC-133658] — lower, -14.22%
- CCCOc1ccc(C(F)(F)F)cc1NC(=O)c1nc2nc(C)cc(C)n2n1 [TCMDC-125466] — lower, -88.48%
- COc1ccc(N2CCc3c(-c4cccc5cnccc45)cc(C)nc32)c(C)c1 [TCMDC-136362] — higher, -0.3846%
- O=C(NCCCN1CCOCC1)c1ccc(-c2cccc(NC(=O)c3ccc(Cl)c(Cl)c3)c2)cc1 [TCMDC-133693] — lower, -20.47%
- O=C1CC(C(=O)O)CC(=O)N1 [TCMDC-125482] — higher, 13.38%
- COc1ccccc1-n1c(-c2ccc3ccccc3c2)csc1=NC(=O)c1ccccc1 [TCMDC-125668] — lower, -1.763%
- O=C(NCCN1CCC(c2ncc(-c3ccccc3)o2)CC1)c1ccc(NC(=O)c2ccc(Cl)cc2)cc1 [TCMDC-138483] — lower, -8.107%
- CC(C)Cn1cc(C2CCN(CCN3CCC(CNC(=O)c4ccc(NC(=O)c5ccc(Cl)cc5)cc4)CC3)CC2)c2ccccc21 [TCMDC-138865] — higher, 102.8%
- Cn1cc(C2CCN(CCCCNC(=O)c3ccc(C(=O)Nc4ccc(C#N)cc4)cc3)CC2)c2ccccc21 [TCMDC-138788] — higher, -0.3465%
- O=C(NCCCCN1CCC(C(c2ccccc2)c2ccccc2)CC1)c1ccc(NC(=O)c2ccc(Cl)cc2)cc1 [TCMDC-138332] — lower, -3.792%
- CC(C)Cn1cc(C2CCN(CCN3CCC(CNC(=O)c4ccc(NC(=O)c5cc(Cl)cc(Cl)c5)cc4)CC3)CC2)c2ccccc21 [TCMDC-138868] — higher, 108.5%
- Cc1nc(-c2ccccc2)nc(N2CCN(C(=O)c3ccco3)CC2)c1Cc1ccccc1F [TCMDC-124778] — lower, -3.417%
- CC1(C)NC(N)=NC(=N)N1OCCSCCON1C(=N)N=C(N)NC1(C)C [TCMDC-131648] — higher, 6.143%
- COc1cc([N+](=O)[O-])ccc1NC(=O)c1cc(Cl)ccc1O [TCMDC-124051] — higher, 28.26%
- COCCn1c(-c2cccc(Cl)c2)nn(-c2ccc([N+](=O)[O-])cc2C#N)c1=S [TCMDC-134719] — higher, 95.24%
- COCCn1c(-c2cccc(Cl)c2)nn(-c2ccc([N+](=O)[O-])cc2Cl)c1=S [TCMDC-135130] — higher, 91.77%
- O=C(Cc1cccc(O)c1)NCC(Cc1ccc(O)cc1)c1ccccc1 (stereo not shown) [TCMDC-138482] — higher, 7.528%
- CC1CCc2c(C(=O)Nc3c(F)cc(F)cc3Br)csc2C1 (stereo not shown) [TCMDC-125219] — higher, 6.238%
- Cc1cc(N2CCC(C)CC2)nc2cc(O)ccc12 [TCMDC-124413] — lower, -4.047%
- Cc1cc(Nc2ccc(O)cc2)nc2cccc(O)c12 [TCMDC-124414] — lower, -26.97%
- Cc1cc(N2CCN(C3CCCCC3)CC2)nc2cccc(O)c12 [TCMDC-124411] — higher, 54.36%
- COc1ccc(Cl)c(CC2c3cc(O)c(Cl)cc3CCN2C)c1 (stereo not shown) [TCMDC-137168] — lower, -67.78%
- CN(C)CCOc1ccc2c(=O)cc(CCc3cccc(F)c3F)n(CC(=O)N(C)Cc3ccc(-c4ccc(C(F)(F)F)cc4)cc3)c2c1 [TCMDC-141375] — higher, 124.4%
- CN(Cc1ccc(-c2ccc(C(F)(F)F)cc2)cc1)C(=O)Cn1c(CCc2cccc(F)c2F)cc(=O)c2ccc(OCCCN3CCCCC3)cc21 [TCMDC-141377] — higher, 112.1%
- CCN(CC)CCc1ccc2c(=O)cc(CCc3cccc(F)c3F)n(CC(=O)N(C)Cc3ccc(-c4ccc(C(F)(F)F)cc4)cc3)c2c1 [TCMDC-141559] — higher, 137.8%
- CN(Cc1ccc(-c2ccc(C(F)(F)F)cc2)cc1)C(=O)Cn1c(CCc2cccc(F)c2F)cc(=O)c2ccc(OCC3CCCN3C)cc21 (stereo not shown) [TCMDC-141405] — higher, 117.2%
- CCOC(=O)CCCCCNC[C@H](O)c1ccccc1 [TCMDC-131776] — lower, -2.137%
- CC(C)NCc1ccc(-c2ccc(CN3CCCC(c4ccccc4)C3)cc2)c(C(=O)NCC2CCCCC2)c1 (stereo not shown) [TCMDC-134699] — higher, 33.35%
- O=S(=O)(NCCN1CCCC1)c1ccc(-c2ccc(CNCc3ccc(F)cc3)cc2)cc1 [TCMDC-132280] — higher, 62.82%
- O=S(=O)(Nc1cc2c(cc1O)CCN(C1CCC1)CC2)c1ccc(-c2ccc(F)cc2)cc1 [TCMDC-136084] — lower, -82.22%
- NC(Cc1ccc(Cl)cc1)=NCCN1CCCCCC1 [TCMDC-137727] — higher, 39.5%
- Clc1ccc(-c2ccc(CNCCCN3CCCC3)cc2)cc1 [TCMDC-140148] — higher, 75.83%
- O=S(=O)(NCCN1CCCC1)c1ccc(-c2ccc(CNCc3ccccc3)cc2)cc1 [TCMDC-132228] — higher, 101.6%
- Cc1c(CNCCN2CCCCC2)c(C(=O)O)c(C)n1Cc1ccc(Cl)cc1 [TCMDC-125269] — higher, 31.51%
- COC(=O)c1cc(/C(C)=N/Nc2nc3ccccc3[nH]2)ccc1O [TCMDC-139075] — lower, -14.17%
- O=C(NC1CC1)c1ccc(N2CCC(Cc3ccccc3)CC2)nc1 [TCMDC-134591] — higher, 24.62%
- COC(=O)c1ccc(CC(C)NCC(O)c2cccc(C(F)(F)F)c2)cc1C (stereo not shown) [TCMDC-131470] — higher, 8.047%
- OC[C@H](Nc1nc(C(Oc2ccccc2)c2ccccc2)nc2[nH]ncc12)c1ccccc1 (stereo partly shown) [TCMDC-136552] — higher, 43.31%
- C[C@H](Nc1nc(C(Oc2ccccc2)c2ccccc2)nc2[nH]ncc12)c1ccccc1 (stereo partly shown) [TCMDC-136553] — higher, 53.92%
- COc1cccc(OC(C)(C)c2nc(N[C@@H](C)c3ccccc3)c3cn[nH]c3n2)c1 [TCMDC-136619] — higher, 13.05%
- CC1(C)NC(N)=NC(=N)N1OCc1ccc(-c2ccccc2)cc1 [TCMDC-131591] — lower, -7.815%
- Cc1cc(NN=Cc2ccccc2Cl)c2ccccc2n1 [TCMDC-142059] — lower, -35.38%
- COc1ccc2c(NN=Cc3ccccc3Cl)cc(C)nc2c1 [TCMDC-142079] — higher, 78.38%
- COc1ccc2c(NN=Cc3cccc(Cl)c3)cc(C)nc2c1 [TCMDC-142080] — higher, 55.62%
- Cc1ccc2nc(C)cc(NN=CC=Cc3ccccc3)c2c1 [TCMDC-123974] — lower, -10.18%
- COc1cc(C=NNc2cc(C)nc3ccccc23)cc(OC)c1OC [TCMDC-123958] — lower, -11.67%
- Cc1cc(NN=CC=Cc2ccccc2)c2ccccc2n1 [TCMDC-142074] — lower, -83.64%
- COc1ccc2nc(C)cc(N/N=C/C=C/c3ccccc3)c2c1 [TCMDC-142095] — higher, 88.89%
- COc1ccc2nc(C)cc(NN=Cc3ccccc3Cl)c2c1 [TCMDC-142078] — lower, -47.04%
- COc1ccc2c(NN=Cc3cccc(C)n3)ccnc2c1 [TCMDC-142031] — lower, -34.06%
- COc1ccc2nc(C)cc(NN=Cc3cccc(Cl)c3)c2c1 [TCMDC-142077] — higher, 106.6%
- CN(Cc1c(Cl)cnn1C)S(=O)(=O)c1ccc2ccccc2c1 [TCMDC-124903] — higher, 3.551%
- CC(=O)Nc1ncc(C(=O)Nc2cccc(-c3ccc(-c4nc5cc(C(F)(F)F)ccc5[nH]4)s3)c2)s1 [TCMDC-136915] — higher, 15.71%
- Cc1ccc(CN2CCC(C(=O)Nc3ccc(-c4cc5ccccc5[nH]4)cc3)CC2)o1 [TCMDC-124634] — lower, -0.9664%
- CC(ON1C(N)=NC(N)=NC1(C)C)c1ccccc1 (stereo not shown) [TCMDC-131596] — higher, 28.25%
- O=C(Nc1ccc(-n2ccc(C(F)(F)F)n2)cc1)c1cccs1 [TCMDC-125785] — higher, 28.31%
- Cc1cc(CNC(=O)[C@H](CC2CCCCC2)Nc2ccc(C#N)c3ccccc23)c(C(F)(F)F)o1 [TCMDC-136628] — lower, -91.12%
- Cc1cnc(-c2ccc(NC(=O)c3coc4ccc(N5CC(C)N(C)C(C)C5)cc34)cc2)o1 (stereo not shown) [TCMDC-141361] — higher, 27.19%
- Cc1cc(O)nc(NC(=N)NOCc2ccccc2)n1 [TCMDC-131683] — higher, 7.113%
- O=C(NC1CCCC1)c1ccc(N2CCC(NCc3cc4cc(Cl)ccc4[nH]3)CC2)cc1 [TCMDC-124662] — lower, -4.187%
- CCOc1ccc(C(=O)Nc2cc(Br)c3c(c2)CNCC3)cc1C#N [TCMDC-139731] — higher, 94.42%
- COc1ccc(C(=O)Nc2cc(Br)c3c(c2)CNCC3)cc1C(F)(F)F [TCMDC-139728] — higher, 19.24%
- COc1ccc(C(=O)Nc2cc(Br)c3c(c2)CNCC3)cc1Br [TCMDC-139727] — higher, 19.9%
- CCOc1ccc(C(=O)Nc2cc(Br)c3c(c2)CNCC3)cc1C(F)(F)F [TCMDC-139732] — higher, 37.39%
- CCOc1ccc(C(=O)Nc2cc(Br)c3c(c2)CNCC3)cc1Br [TCMDC-139729] — higher, 61.1%
- CCOc1ccc(C(=O)Nc2cc(Br)c3c(c2)CNCC3)cc1Cl [TCMDC-139730] — higher, 27.05%
- O=C1c2ccccc2C(=O)N1c1ccc(S(=O)(=O)N2CCOCC2)cc1 [TCMDC-125740] — higher, 8.047%
- CC(=O)N(C)c1ccc(C(=O)Nc2cccc(-c3cccc(-c4nc5c(C)cccc5[nH]4)c3)c2)cc1 [TCMDC-136850] — lower, -24.43%
- CC(C)Sc1nc2c(c(=O)n1Cc1ccco1)C1(CCCC1)Cc1ccccc1-2 [TCMDC-125844] — higher, 9.662%
